Assay results taken from publication PMC9911399, “Two distinct binding modes provide the RNA-binding protein RbFox with extraordinary sequence specificity”.
Changes are numbered by the printed parent chain; changes in the protein carry UniProt numbers. Whole data set: some 16,000 sequences, median “ka relative to ugcaugu” near 0.096, cut for the highest 2% near 0.35. For the sample, the highest values were picked, then their nearest neighbours and some sequences at random.

B1: ACGAAGA (DNA:RNA)
RNA: GGGAGACCGGAAUUCAGAUUGUCCACGAAGAUUAAAUCCCGUCGUAGCCACCA
DNA 1: CAATCTGAATTCCGGTCTCCC
DNA 2: TGGTGGCTACGACGGGATT
B2: UUCGCAG (DNA:RNA)
RNA: GGGAGACCGGAAUUCAGAUUGUCCUUCGCAGUUAAAUCCCGUCGUAGCCACCA
DNA 1: CAATCTGAATTCCGGTCTCCC
DNA 2: TGGTGGCTACGACGGGATT
B3: GACGGCA (DNA:RNA)
RNA: B2 RNA with U25G, U26A, C29G, A30C, G31A
DNA 1: CAATCTGAATTCCGGTCTCCC
DNA 2: TGGTGGCTACGACGGGATT
B4: AUUGGAU (DNA:RNA)
RNA: B2 RNA with U25A, C27U, C29G, G31U
DNA 1: CAATCTGAATTCCGGTCTCCC
DNA 2: TGGTGGCTACGACGGGATT
B5: UGUUUUU (DNA:RNA)
RNA: B2 RNA with U26G, C27U, G28U, C29U, A30U, G31U
DNA 1: CAATCTGAATTCCGGTCTCCC
DNA 2: TGGTGGCTACGACGGGATT
B6: UGUUUGU (DNA:RNA)
RNA: B1 RNA with A25U, C26G, G27U, A28U, A29U, A31U
DNA 1: CAATCTGAATTCCGGTCTCCC
DNA 2: TGGTGGCTACGACGGGATT
B7: ACCUGUG (DNA:RNA)
RNA: B1 RNA with G27C, A28U, A29G, G30U, A31G
DNA 1: CAATCTGAATTCCGGTCTCCC
DNA 2: TGGTGGCTACGACGGGATT
B8: CUGUUGU (DNA:RNA)
RNA: B1 RNA with A25C, C26U, A28U, A29U, A31U
DNA 1: CAATCTGAATTCCGGTCTCCC
DNA 2: TGGTGGCTACGACGGGATT
B9: CUGUCGU (DNA:RNA)
RNA: B1 RNA with A25C, C26U, A28U, A29C, A31U
DNA 1: CAATCTGAATTCCGGTCTCCC
DNA 2: TGGTGGCTACGACGGGATT
B10: CUGUGUU (DNA:RNA)
RNA: B1 RNA with A25C, C26U, A28U, A29G, G30U, A31U
DNA 1: CAATCTGAATTCCGGTCTCCC
DNA 2: TGGTGGCTACGACGGGATT
B11: CCCUGUG (DNA:RNA)
RNA: B2 RNA with U25C, U26C, G28U, C29G, A30U
DNA 1: CAATCTGAATTCCGGTCTCCC
DNA 2: TGGTGGCTACGACGGGATT
B12: UGUCCGU (DNA:RNA)
RNA: B2 RNA with U26G, C27U, G28C, A30G, G31U
DNA 1: CAATCTGAATTCCGGTCTCCC
DNA 2: TGGTGGCTACGACGGGATT
B13: CUGUUUG (DNA:RNA)
RNA: B2 RNA with U25C, C27G, G28U, C29U, A30U
DNA 1: CAATCTGAATTCCGGTCTCCC
DNA 2: TGGTGGCTACGACGGGATT
B14: UGUGUGU (DNA:RNA)
RNA: B2 RNA with U26G, C27U, C29U, A30G, G31U
DNA 1: CAATCTGAATTCCGGTCTCCC
DNA 2: TGGTGGCTACGACGGGATT
B15: CUGUGUG (DNA:RNA)
RNA: B2 RNA with U25C, C27G, G28U, C29G, A30U
DNA 1: CAATCTGAATTCCGGTCTCCC
DNA 2: TGGTGGCTACGACGGGATT
B16: UGUGUUU (DNA:RNA)
RNA: B2 RNA with U26G, C27U, C29U, A30U, G31U
DNA 1: CAATCTGAATTCCGGTCTCCC
DNA 2: TGGTGGCTACGACGGGATT

These binders were tested against T1, RBFOX1 RRM RbFoxmut (Fox-RRM*) (Homo sapiens, UniProt Q9NWB1 109-208, R118D;E147R;N151S;E152T) (assay: EMSA; HiTS-Eq, 1 nM pool, 10 min; buffer printed only for the single-RNA assays: 10 mM Tris pH 7.5, 150 mM NaCl, 3.4 mM EDTA, 0.001% NP-40, 30 C). Details: tags: His6 N-terminal (pET28a); label: 5' 32P.
T1 sequence: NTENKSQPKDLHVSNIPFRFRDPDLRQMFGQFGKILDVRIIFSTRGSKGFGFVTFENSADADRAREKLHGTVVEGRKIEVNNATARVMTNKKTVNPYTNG
Method in brief: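 Relative association constants, normalised to the cognate motif, were derived by comparing read counts of each RNA species with those of the control reaction. The RNA sequenced was the free fraction, separated by 8% native PAGE after a 10 min equilibration in 50 µL of 1 nM 5′-radiolabelled RNA (7 randomized nucleotides) with increasing concentrations of purified wild-type or mutant RbFox RRM.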

Binder | binding signal
B1 | 0.105 KA relative to UGCAUGU
B2 | 0.0914 KA relative to UGCAUGU
B3 | 0.149 KA relative to UGCAUGU
B4 | 0.0952 KA relative to UGCAUGU
B5 | 0.0878 KA relative to UGCAUGU
B6 | 0.549 KA relative to UGCAUGU
B7 | 0.139 KA relative to UGCAUGU
B8 | 0.166 KA relative to UGCAUGU
B9 | 0.138 KA relative to UGCAUGU
B10 | 0.14 KA relative to UGCAUGU
B11 | 0.138 KA relative to UGCAUGU
B12 | 0.147 KA relative to UGCAUGU
B13 | 0.75 KA relative to UGCAUGU
B14 | 0.366 KA relative to UGCAUGU
B15 | 0.388 KA relative to UGCAUGU
B16 | 0.115 KA relative to UGCAUGU
